test system: Trichuris muris adult worms; assay: mean motility score (Paragon pixel variance) of adult worms (arbitrary units); higher = more motile worms, i.e. less anthelmintic effect; extreme values may be limits of the assay; conditions: 100 µM; 24 h
Outline: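 In 96-well plates, one adult Trichuris muris worm from infected NOD SCID mice went into each well with 100 μL RPMI-1640, antibiotics and drug at 100 μM (1% v/v DMSO). After 24 h at 37°C and 5% CO2, the plates were filmed on an automated phenotyping platform. Paragon pixel-variance analysis gave the motility score, which was averaged across replicate wells.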

SMILES	mean motility score
COC(=O)c1ccc2c(c1)NC(=O)/C2=C(\Nc1ccc(N(C)C(=O)CN2CCN(C)CC2)cc1)c1ccccc1 [nintedanib]	3140
c1ccc2c(CC3=NCCN3)cccc2c1 [naphazoline]	4300
COc1ccc(C(=O)CC(=O)c2ccc(C(C)(C)C)cc2)cc1 [avobenzone]	3070
CC(=O)Nc1ccc(O)cc1 [acetaminophen]	2180
CCCCCCCCCC(=O)OC1(c2ccc(Cl)cc2)CCN(CCCC(=O)c2ccc(F)cc2)CC1 [haloperidol decanoate]	4450
CS(=O)(=O)c1cccc(C[C@H](NC(=O)c2c(Cl)cc3c(c2Cl)CCN(C(=O)c2ccc4ccoc4c2)C3)C(=O)O)c1 [lifitegrast]	3490
CCOc1cc(N)c(Cl)cc1C(=O)NCC1CN(Cc2ccc(F)cc2)CCO1 (centres undefined) [mosapride]	2610
CN(C(=O)CN(CCO)CC(=O)N(C)C(C)(C)Cc1ccccc1)C(C)(C)Cc1ccccc1 [oxethazaine]	184
CCCCC1C(=O)N(c2ccccc2)N(c2ccccc2)C1=O [phenylbutazone]	1530
CCOC(=O)n1ccn(C)c1=S [carbimazole]	1610
O=C(O)[C@@H](O)[C@H](O)C(=O)O [tartaric acid]	3400
NCCc1ccc(O)c(O)c1 [dopamine]	3440
NC[C@H](O)c1ccc(O)c(O)c1 [noradrenaline]	3120
CN(C)C(=O)C(CCN1CCC(O)(c2ccc(Cl)cc2)CC1)(c1ccccc1)c1ccccc1 [loperamide]	0
CN1CCN(C2=Nc3cc(Cl)ccc3Nc3ccccc32)CC1 [clozapine]	2870
Cc1nc(Nc2ncc(C(=O)Nc3c(C)cccc3Cl)s2)cc(N2CCN(CCO)CC2)n1 [dasatinib]	1190
CCOC(=O)c1ncn2c1CN(C)C(=O)c1cc(F)ccc1-2 [flumazenil]	3230
CCn1cc(C(=O)O)c(=O)c2cc(F)c(N3CCNCC3)cc21 [norfloxacin]	1950
CCOC(=O)[C@H](CCc1ccccc1)N[C@H]1CCc2ccccc2N(CC(=O)O)C1=O.Cl [benazepril hydrochloride]	2030
Cc1cn(-c2cc(NC(=O)c3ccc(C)c(Nc4nccc(-c5cccnc5)n4)c3)cc(C(F)(F)F)c2)cn1 [nilotinib]	2370
CCN1CCN(c2cc(-c3ccc(F)cc3)c3c(n2)CCCCCC3)CC1 [blonanserin]	3080
Cc1ccc(-c2cc(C(F)(F)F)nn2-c2ccc(S(N)(=O)=O)cc2)cc1 [celecoxib]	0
CCCNC(=O)NS(=O)(=O)c1ccc(Cl)cc1 [chlorpropamide]	2860
COc1cc2c(Oc3ccc4[nH]c(C)cc4c3F)ncnc2cc1OCCCN1CCCC1 [cediranib]	0

Reference: the supplement of paper PMC10503962
